# Measurements as given in PubChem BioAssay (Tox21).
# “And” between values parts separate entries of the source, which are not always exact repeats. Equal values may be shown once. Records with an inconclusive call do not appear. Where a call stands in place of a potency, no number is given. A structure can be active in one record and inactive in another. The source made the active and inactive calls. Calls follow the shape of the full dose curve.
# Test: p53 small molecule agonists, cell-based qHTS assay with human liver microsomes: qHTS cell viability counter screen (AID 1963579)
# Settings: p53RE-bla HCT-116 viability, ATP luminescence, 16 h, HLM; series mostly up to 66 µM
# Summary of the method: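 Cytotoxicity counter screen: p53RE-bla, 4,000 cells/well; 5 h settle, 37 C/5% CO2; cpd + HLM 0.5 mg/mL + NADPH 0.5 mg/mL (final); 16 h, 37 C; CellTiter-Glo, 30 min RT, luminescence.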
# Also: nearly all actives have a fitted effect of over 45% in size.
# Potency is read from the fitted curve at half-maximal effect.
row,SMILES,Potency
1,CCCCCCCCCCCCOCC1CO1 (stereo not drawn),inactive
2,CCC/C=C/C=O,inactive
3,CCCCC(CC)COC(C)=O (stereo not drawn),inactive
4,NC[C@H](O)c1ccc(O)c(O)c1,inactive
5,CC/C=C\C/C=C\C/C=C\CCCCCCCC(=O)O,inactive and 20.4 µM (active)
6,OCCNCCO,inactive
7,CCCCC(CC)COP(=O)(O)OCC(CC)CCCC (stereo not drawn),36.4 µM (active) and 20.4 µM (active)
8,OC[C@H]1O[C@@H]2O[C@H]3[C@H](O)[C@@H](O)[C@@H](O[C@H]4[C@H](O)[C@@H](O)[C@@H](O[C@H]5[C@H](O)[C@@H](O)[C@@H](O[C@H]6[C@H](O)[C@@H](O)[C@@H](O[C@H]7[C@H](O)[C@@H](O)[C@@H](O[C@H]1[C@H](O)[C@H]2O)O[C@@H]7CO)O[C@@H]6CO)O[C@@H]5CO)O[C@@H]4CO)O[C@@H]3CO,inactive
9,O=c1[nH]cnc2[nH]ncc12,inactive
10,Oc1ccc2cc(SSc3ccc4cc(O)ccc4c3)ccc2c1,inactive
11,O=C(O)c1ccc(C(=O)O)c(C(=O)O)c1,inactive
12,O=C1c2ccccc2CCc2ccccc21,inactive
13,CCN(CC)c1ccc(C(=O)c2ccccc2C(=O)O)c(O)c1,inactive
14,Clc1ccc2c(c1)C(N1CCNCC1)=Nc1ccccc1O2,inactive
15,C=CC(=O)NCOCCCC,inactive
16,N[C@@H](Cc1c[nH]c2ccc(O)cc12)C(=O)O,inactive
17,O=[N+]([O-])c1ccc2nc[nH]c2c1,inactive
18,CN=C(NC#N)NCCSCc1nc[nH]c1C,inactive
19,O=C(O)c1ccccc1C(c1ccc(O)cc1)c1ccc(O)cc1,inactive
20,CN(Cc1cnc2nc(N)nc(N)c2n1)c1ccc(C(=O)N[C@@H](CCC(=O)O)C(=O)O)cc1,inactive

row,SMILES,Potency
1,CCCCCCCCCCCCCC[P+](CCCC)(CCCC)CCCC,45.5 µM (active) and 20.4 µM (active)
2,CC1COc2ccccc2N1C(=O)C(Cl)Cl (stereo not drawn),inactive
3,OC1CCCC1,inactive
4,C[C@]12CCC(=O)C=C1CC[C@@H]1[C@@H]2[C@@H](O)C[C@@]2(C)[C@H]1CC[C@]2(O)C(=O)CO,inactive
5,S=C(NC1CCCCC1)NC1CCCCC1,inactive
6,CC(C)c1ccc(S(=O)(=O)O)cc1,inactive
7,CC(C)CC(C)O (stereo not drawn),inactive
8,C[N+](C)(C)CCO,inactive
9,OCC(CO)(CO)CO,inactive
10,CC1(C)O[C@@H]2C[C@H]3[C@@H]4C[C@H](F)C5=CC(=O)C=C[C@]5(C)[C@@]4(F)[C@@H](O)C[C@]3(C)[C@]2(C(=O)CO)O1,inactive
11,CC(C)OC(=O)C(C)(C)Oc1ccc(C(=O)c2ccc(Cl)cc2)cc1,inactive
12,CCCCCCCCCCCC(=O)N(C)CC(=O)O,inactive
13,O=C(COc1ccc(Cl)cc1)N1CCN(Cc2ccc3c(c2)OCO3)CC1,inactive
14,CCC(=O)O[C@H]1[C@H](O[C@@H]2[C@@H](C)[C@H](O[C@H]3C[C@@](C)(OC)[C@@H](O)[C@H](C)O3)[C@@H](C)C(=O)O[C@H](CC)[C@@](C)(O)[C@H](O)[C@@H](C)C(=O)[C@H](C)C[C@@]2(C)O)O[C@H](C)C[C@@H]1N(C)C,inactive
15,O=C1OC2(c3ccccc31)c1cc(Br)c(O)c(Br)c1Oc1c2cc(Br)c(O)c1Br,inactive
16,Cc1cc(OCCOCC[N+](C)(C)Cc2ccccc2)ccc1C(C)(C)CC(C)(C)C,36.1 µM (active) and inactive
17,NCCNCCNCCNCCN,inactive
18,CC(=O)OC1CC(C)OC(C)O1 (stereo not drawn),inactive
19,O=C1CC2(CCCC2)CC(=O)N1CCCCN1CCN(c2ncccn2)CC1,inactive

# Test: p53 small molecule agonists, cell-based qHTS assay with rat liver microsomes: qHTS cell viability counter screen (AID 1963580)
# Settings: p53RE-bla HCT-116 + rat microsomes, ATP viability, 16 h; series mostly up to 66 µM
# Summary of the method: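 p53RE-bla HCT-116 cells (4,000/well) rested 5 h at 37 C, then given Tox21 compounds in DMSO with rat liver microsomes (0.5 mg/mL final) plus NADPH (0.5 mg/mL final) for 16 h at 37 C. Viability read by CellTiter-Glo luminescence after 30 min at room temperature.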
row,SMILES,Potency
1,CCCCCCCCCCCCOCC1CO1 (stereo not drawn),inactive
2,CCC/C=C/C=O,inactive
3,CCCCC(CC)COC(C)=O (stereo not drawn),inactive
4,NC[C@H](O)c1ccc(O)c(O)c1,inactive
5,CC/C=C\C/C=C\C/C=C\CCCCCCCC(=O)O,inactive
6,OCCNCCO,inactive
7,CCCCC(CC)COP(=O)(O)OCC(CC)CCCC (stereo not drawn),28.9 µM (active)
8,OC[C@H]1O[C@@H]2O[C@H]3[C@H](O)[C@@H](O)[C@@H](O[C@H]4[C@H](O)[C@@H](O)[C@@H](O[C@H]5[C@H](O)[C@@H](O)[C@@H](O[C@H]6[C@H](O)[C@@H](O)[C@@H](O[C@H]7[C@H](O)[C@@H](O)[C@@H](O[C@H]1[C@H](O)[C@H]2O)O[C@@H]7CO)O[C@@H]6CO)O[C@@H]5CO)O[C@@H]4CO)O[C@@H]3CO,inactive
9,O=c1[nH]cnc2[nH]ncc12,inactive
10,Oc1ccc2cc(SSc3ccc4cc(O)ccc4c3)ccc2c1,inactive
11,O=C(O)c1ccc(C(=O)O)c(C(=O)O)c1,inactive
12,O=C1c2ccccc2CCc2ccccc21,inactive
13,CCN(CC)c1ccc(C(=O)c2ccccc2C(=O)O)c(O)c1,inactive
14,Clc1ccc2c(c1)C(N1CCNCC1)=Nc1ccccc1O2,inactive
15,C=CC(=O)NCOCCCC,inactive
16,N[C@@H](Cc1c[nH]c2ccc(O)cc12)C(=O)O,inactive
17,O=[N+]([O-])c1ccc2nc[nH]c2c1,inactive
18,CN=C(NC#N)NCCSCc1nc[nH]c1C,inactive
19,O=C(O)c1ccccc1C(c1ccc(O)cc1)c1ccc(O)cc1,inactive
20,CN(Cc1cnc2nc(N)nc(N)c2n1)c1ccc(C(=O)N[C@@H](CCC(=O)O)C(=O)O)cc1,inactive

row,SMILES,Potency
1,CCCCCCCCCCCCCC[P+](CCCC)(CCCC)CCCC,45.5 µM (active) and 40.8 µM (active)
2,CC1COc2ccccc2N1C(=O)C(Cl)Cl (stereo not drawn),inactive
3,OC1CCCC1,inactive
4,C[C@]12CCC(=O)C=C1CC[C@@H]1[C@@H]2[C@@H](O)C[C@@]2(C)[C@H]1CC[C@]2(O)C(=O)CO,inactive
5,S=C(NC1CCCCC1)NC1CCCCC1,inactive
6,CC(C)c1ccc(S(=O)(=O)O)cc1,inactive
7,CC(C)CC(C)O (stereo not drawn),inactive
8,C[N+](C)(C)CCO,inactive
9,OCC(CO)(CO)CO,inactive
10,CC1(C)O[C@@H]2C[C@H]3[C@@H]4C[C@H](F)C5=CC(=O)C=C[C@]5(C)[C@@]4(F)[C@@H](O)C[C@]3(C)[C@]2(C(=O)CO)O1,inactive
11,CC(C)OC(=O)C(C)(C)Oc1ccc(C(=O)c2ccc(Cl)cc2)cc1,inactive
12,CCCCCCCCCCCC(=O)N(C)CC(=O)O,inactive
13,O=C(COc1ccc(Cl)cc1)N1CCN(Cc2ccc3c(c2)OCO3)CC1,inactive
14,CCC(=O)O[C@H]1[C@H](O[C@@H]2[C@@H](C)[C@H](O[C@H]3C[C@@](C)(OC)[C@@H](O)[C@H](C)O3)[C@@H](C)C(=O)O[C@H](CC)[C@@](C)(O)[C@H](O)[C@@H](C)C(=O)[C@H](C)C[C@@]2(C)O)O[C@H](C)C[C@@H]1N(C)C,inactive
15,O=C1OC2(c3ccccc31)c1cc(Br)c(O)c(Br)c1Oc1c2cc(Br)c(O)c1Br,inactive
16,Cc1cc(OCCOCC[N+](C)(C)Cc2ccccc2)ccc1C(C)(C)CC(C)(C)C,inactive
17,NCCNCCNCCNCCN,inactive
18,CC(=O)OC1CC(C)OC(C)O1 (stereo not drawn),inactive
19,O=C1CC2(CCCC2)CC(=O)N1CCCCN1CCN(c2ncccn2)CC1,inactive
